Sampled rows, rich in hits. Any-hit rate of the full collection: about 8.1%.
ELG1 repair inh: qHTS screen for small molecules that inhibit ELG1-dependent DNA repair in human embryonic kidney (HEK293T) cells expressing luciferase-tagged ELG1; AID 504467, 2011; Potency, µM (series often up to 46.1 µM), without a hit: at the highest dose activity change, negative = inhibition, hits mostly inhibitors; HEK293T ELG1-luciferase reporter, luminescence, 16 h; DNA damage induced by 5-fluorouridine; hit rate 2.3% among 330,000; further: on the % scale 0 is the no-effect control and ±100 the full control effect; nearly all actives have a fitted effect of over 55% in size
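5-Fluorouridine DNA damage + compound/DMSO, 2,000 cells/well, 16 h, 37 °C/5% CO2. ONE-Glo, 30 min RT, luminescence. Readout = decrease in reporter signal.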
SW480 rereplic: A quantitative high throughput screen for small molecules that induce DNA re-replication in SW480 colon adenocarcinoma cells. AID 624297, 2012. hit rate 1.8% among 340,000. SW480 DNA re-replication, Hoechst DNA content imaging, 48 h. Potency, µM (titrated, usually from 46.1 µM), inactives show at the top dose re-replication activation, most hits filed as activators; further: % of control where 0% means no effect; nearly all actives have a fitted effect of over 55% in size
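Image-based DNA-content assay: after two days of treatment, nuclei were labelled with the DNA dye Hoechst and imaged, and hits were compounds raising the count of nuclei showing high fluorescence intensity.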
KB-3-1 cytotox: qHTS assay for MDR1-selective chemotherapeutics: Primary screen using the parental adenocarcinoma cell KB-3-1 | KB-3-1 viability, CellTiter-Glo ATP luminescence, 72 h | Potency, µM (series often up to 46.1 µM), usual class: cytotoxic | hit rate 1.4% among 400,000 | AID 1347075, 2019; further: on the % scale 0 is the no-effect control and ±100 the full control effect; nearly all actives have a fitted effect of over 60% in size
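Parental KB-3-1 viability, qHTS format: 72 h compound exposure, 37 °C; CellTiter-Glo; media-only wells and DMSO plates as controls; concentration-effect fits on corrected data.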
MCF10A rerep: A quantitative high throughput screen for small molecules that induce DNA re-replication in MCF 10a normal breast cells; Potency, µM (series often up to 46.1 µM), for inactives: at the highest dose activity, positive = re-replication, hits mostly activators; hit rate 2.9% among 350,000; MCF 10A DNA re-replication, Hoechst nuclear intensity, 48 h; further: % of control where 0% means no effect; nearly all actives have a fitted effect of over 50% in size
KB-V1 cytotox: qHTS assay for MDR1-selective chemotherapeutics: Primary screen using the drug-selected MDR subline cells KB-V1 | KB-V1 MDR cells viability, CellTiter-Glo, 72 h | Potency, µM (highest dose often 46.1 µM), usual class: cytotoxic | hit rate 3.4% among 400,000; further: on the % scale 0 is the no-effect control and ±100 the full control effect; nearly all actives have a fitted effect of over 60% in size
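In this primary screen, KB-V1 cells overexpressing P-gp are incubated with library compounds (lowest to highest concentration) for 72 h at 37 degrees C before a luminescent ATP viability read.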
Active calls of the source: *; i = inactive; u = inconclusive; x = no result shown; ! = repeats disagree; [ ] = remark or other dose. The call rests on the fitted dose curve; in most records, active means well fitted curve in the direction sought with a large enough effect; inconclusive means small, poorly fitted or top-dose-only effect, or another doubt; inactive means no such curve, though single readings can be large; an effect the other way counts as inactive or inconclusive. Potency means the concentration at half of the fitted maximal effect.

SMILES	ELG1 repair inh	SW480 rereplic	KB-3-1 cytotox	MCF10A rerep	KB-V1 cytotox
COC(=O)c1ccc2c(=O)[nH]c(CSc3nc(-c4ccc(F)cc4)cs3)nc2c1	u	-0.9%	i	3.1%	i
CCSc1nc2c([nH]1)c(=O)n(C)c(=S)n2C	x	-6.9%	i	-0.4%	i
C/C(=N\NC(=S)NCCc1ccccc1)c1ccc(Cl)cc1	u	x	i	11.7%	i
CCOC(=O)C1CCN(C(=O)c2ccc(Cl)c(S(=O)(=O)N3CCOCC3)c2)CC1	-2.8%	u	i	13µM*	i
Cc1ccc(-n2c(SCC(=O)N/N=C/c3c(C)nn(-c4ccccc4)c3C)nc3ccccc3c2=O)cc1	23.1µM*	-2.9%	i	18.3%	i
COc1cc2[nH]c(=S)nc(NCCc3ccc(S(N)(=O)=O)cc3)c2cc1OC	-2.8%	-6.1%	i	-0.7%	u
S=C(NCC1CCCCC1)Nc1ccc(Oc2ccccc2)cc1	3.2%	0.2%	u	18.4µM*	u
CN(Cc1ccccc1F)c1ncnc2sccc12	-14.3%	0.5%	i	4.7%	i
O=C(CSc1nnc(CNc2ccc(Cl)cc2)n1Cc1ccccc1)NCc1ccco1	4.9%	-10.2%	i	9.8%	i
Cn1c(N)c(C(=O)COC(=O)c2ccccc2C(=O)c2ccccc2)c(=O)n(C)c1=O	-13.3%	-0.5%	u	16.4%	i
COc1cccc(NC(=O)CSCc2cc(=O)c3ccc(C)c(C)c3[nH]2)c1	x	x	i	x	i
O=C(c1ccc(Cl)c(S(=O)(=O)N2CCCC2)c1)N1CCN(c2ccc(F)cc2)CC1	20.6µM*	-3.2%	u	u	5.8µM*
C[C@H]1CN([C@@H](C)CO)S(=O)(=O)c2ccc(Br)cc2O[C@@H]1CN(C)S(=O)(=O)c1ccccc1F	x	x	i	x	i
Cc1cc2nc(N=C(N)N)nc(C)c2cc1C	u	18.4µM*	i	u	i
COc1cccc(-c2nc(CS(=O)(=O)CC(=O)NCCc3ccc(OC)cc3OC)c(C)o2)c1	23.1µM*	-2.4%	i	3.3%	i
Cc1ccc2cc(F)c(F)c(F)c2n1	x	x	i	x	i
COc1ccc(C)cc1NC(=O)CSc1nc2scc(C)c2c(=O)[nH]1	-4.0%	u	i	18.4µM*	i
CCSc1nnc(NS(=O)(=O)c2ccc(OC)cc2)s1	13.5%	-58.2%	i	0.731µM*	u
O=c1[nH]nc(Cc2ccc([N+](=O)[O-])cc2)c2ccccc12	16.8%	-10.4%	i	8.9%	u
CSc1ccccc1NC(=O)c1ccccc1N(Cc1ccccc1)S(C)(=O)=O	-12.8%	-2.7%	i	0.4%	9.2µM*
CO/N=C/C(=N\Nc1ccc(OC)cc1)C(=O)c1ccc(OC)cc1	u	u	u	13.9%	11.6µM*
CC(=O)c1cccc(OC(=O)c2cc(S(=O)(=O)N3CCOCC3)ccc2N2CCCC2)c1	9.2µM*	-5.8%	u	-3.0%	i
COc1cc(S(=O)(=O)O)c(C)cc1N=Nc1c(O)ccc2cc(S(=O)(=O)O)ccc12	x	x	i	x	i
O=C(Nc1ccccc1N1CCN(C(=O)c2ccc(Cl)cc2)CC1)c1ccc2c(c1)OCO2	16.4µM*	8.4%	i	10.1%	u
CSCCC(NC(=O)c1ccccc1Br)C(=O)NCCCn1nc(C)cc1C (stereo unspecified)	-1.7%	-95.3%	i	1.8%	i
SMILES	ELG1 repair inh	SW480 rereplic	KB-3-1 cytotox	MCF10A rerep	KB-V1 cytotox
CCOC(=O)c1c(NC(=O)c2ccoc2C)sc2c1CCC2	-5.4%	5.9%	i	u	20.6µM*
CCOC(=O)C1=C(C)N=c2s/c(=C\c3ccc(OCC(=O)O)cc3)c(=O)n2C1c1ccc(Cl)cc1 (stereo unspecified)	-4.8%	-56.5%[1.84 µM]	i	18.4µM*	i
CN(CC(=O)Nc1cccc(F)c1)C(=O)CCSc1ccc(F)cc1	-21.5%	16.7%	8.2µM*	u	u
c1ccc(CC2=NCCN2)cc1	2.0%	-24.0%	i	-1.0%	i
CCOC(=O)C1=C(c2ccccc2)NC(SCC(=O)Nc2cccc(C)c2)=C(C#N)C1c1ccco1 (stereo unspecified)	u	18.4µM*	i	u	14.6µM*
Cc1cc(NC(=O)COC(=O)CCS(=O)(=O)c2cc(Cl)ccc2Cl)no1	-1.7%	2.9%	i	20.6µM*	i
CC1(C)C(c2ccccn2)=[N+]([O-])C(C)(C)N1O	-4.7%	-0.1%	i	-6.8%	i
c1ccc(CN2CN=C(Nc3nc4ccccc4s3)NC2)cc1	4.2%	2.8%	i	-181.6%[0.0737 µM]	i
NC(=O)c1ccccc1NC(=O)CN1c2ccccc2S(=O)(=O)c2ccccc21	x	x	i	x	i
O=C(O)c1ccccc1N1C(=O)C2C3c4ccccc4C(Br)(c4ccccc43)C2C1=O (stereo unspecified)	5.5%	-4.4%	i	2.4%	i
c1ccc2sc(SSc3nc4ccccc4s3)nc2c1	x	-0.7%	x	-1.9%	x
COc1ccc2cc(C(=O)/C=C/c3cc(OC)c(O)c(OC)c3)ccc2c1	-13.0%	u	u	9.2µM*	i
O=C(N/N=C/c1cccc(O)c1)c1cc(-c2ccccc2)nc2ccccc12	u	-1.3%	i	7.4%	i
CC1CCN(CC(=O)Nc2ccc(S(=O)(=O)N3CCCCC3)cc2)CC1	-9.3%	11.9%	i	2.31µM*	i
O=C(NC1CCN(Cc2ccccc2)CC1)c1ccccc1Cl	16.7%	-13.8%	i	-1.0%	i
COc1cc2nc(N3CCCN(C)CC3)nc(Nc3ccncc3)c2cc1OC	x	x	13µM*	x	i
O=C(NC(c1ccccc1)c1ccccc1)c1ccc(CO)cc1	0.4%	-14.5%	i	0.1%	i
COc1ccccc1NC(=O)c1cc2ccccc2o/c1=N\O	u	0.6%	i	7.7%	2.59µM*
COc1ccc(-c2c(C#N)c(N)nc3c2CCCC3)cc1OC	x	-5.3%	i	3.1%	i
Cc1ccc(N2CCN(C(=O)c3cccs3)CC2)cc1C	-6.7%	2.5%	i	9.4%	u
Cn1c(SCC(=O)N/N=C/c2ccc([N+](=O)[O-])s2)nnc1-c1ccccc1	u	u	20.6µM*	18.4µM*	u
